In PubChem BioAssay AID488969 (Vanderbilt High Throughput Screening Facility, 2010):
Over roughly 110,000 compounds, “z-score” has its median near -0.1; the highest 2% begin near 2. This excerpt belongs to a sample that is enriched for the highest values. Calls of active or inactive are those of the source.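 Rule for the calls: active = z-score in the third read window above 3 or below -3; inactive = the rest.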

What follows are compounds tested against Metabotropic glutamate receptor 8 (Rattus norvegicus) (UniProt P70579) (assay: rat mGluR8 modulators via GIRK flux, primary screen, cell-based, thallium flux, HTS (AID 488969)). Conditions: HEK293 rat mGluR8, GIRK (G protein-gated inwardly rectifying potassium channel) thallium flux, FluoZin2; at 10 µM; stronger effect = higher value; submaximal glutamate (EC20) added with thallium.
Sequence of Metabotropic glutamate receptor 8 (Rattus norvegicus) (P70579 whole entry, looked up): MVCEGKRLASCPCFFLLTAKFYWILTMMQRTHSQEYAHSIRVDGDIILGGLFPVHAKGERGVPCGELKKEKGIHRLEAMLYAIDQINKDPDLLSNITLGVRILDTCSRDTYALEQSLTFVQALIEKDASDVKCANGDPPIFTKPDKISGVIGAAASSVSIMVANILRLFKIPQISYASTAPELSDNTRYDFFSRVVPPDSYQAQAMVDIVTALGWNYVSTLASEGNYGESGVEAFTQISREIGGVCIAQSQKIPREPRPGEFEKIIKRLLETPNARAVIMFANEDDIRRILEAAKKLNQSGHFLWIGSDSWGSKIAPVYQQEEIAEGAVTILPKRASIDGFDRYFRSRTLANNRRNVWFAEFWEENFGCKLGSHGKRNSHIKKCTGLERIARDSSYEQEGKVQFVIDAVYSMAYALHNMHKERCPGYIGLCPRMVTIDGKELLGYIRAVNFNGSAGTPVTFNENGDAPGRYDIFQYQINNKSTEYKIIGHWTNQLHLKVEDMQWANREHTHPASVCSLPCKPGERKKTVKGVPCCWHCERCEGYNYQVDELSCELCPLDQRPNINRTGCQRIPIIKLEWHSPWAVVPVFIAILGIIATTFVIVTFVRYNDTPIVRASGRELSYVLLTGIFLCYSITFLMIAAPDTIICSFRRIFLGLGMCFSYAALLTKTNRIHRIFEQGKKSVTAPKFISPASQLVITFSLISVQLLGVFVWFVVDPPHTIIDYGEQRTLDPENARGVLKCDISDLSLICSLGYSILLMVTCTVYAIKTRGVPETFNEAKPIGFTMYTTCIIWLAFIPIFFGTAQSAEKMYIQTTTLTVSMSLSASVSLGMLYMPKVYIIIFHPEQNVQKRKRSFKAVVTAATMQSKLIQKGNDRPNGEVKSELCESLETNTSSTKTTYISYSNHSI

Structure (SMILES)	z-score
Cc1cccc(NC(=O)Cc2cccs2)n1	-0.58
CCNC(=O)CN(c1ccc(OC)c(OC)c1)S(=O)(=O)c1ccccc1	-0.11
O=C(NC(Nc1nc2ccc([N+](=O)[O-])cc2s1)(C(F)(F)F)C(F)(F)F)c1ccccc1Cl	9.65 (active)
CCOc1ccccc1NC(=O)c1ccc(F)c(S(=O)(=O)N2CCC3(CC2)OCCO3)c1	2.77
CC1SC(c2ccc(Cl)cc2Cl)NC1=O (stereo not given)	-0.0303
COc1ccc(-c2csc(Nc3ccc(S(N)(=O)=O)cc3)n2)cc1	-0.213
Cc1cccc(OCCn2c(S(=O)(=O)O)nc3ccccc32)c1	0.0442
N#C/C(=C\c1ccco1)C(=O)NCC1CCCO1 (stereo not given)	-0.0138
CC(C)=CC(=O)Nc1nnc(-c2ccccc2)s1	-0.169
CN(C)S(=O)(=O)N1CCN(C(=O)N(c2ccccc2)c2ccccc2)CC1	-0.395
CC(NC(=O)c1ccccc1)C(=O)NC1=NCCS1 (stereo not given)	0.0634
COc1ccccc1C(=O)NCCn1cc(SCC(=O)Nc2cc(C)on2)c2ccccc21	-0.181
O=C(Nc1ccc2c(c1)OCO2)C1CC(c2ccc(Cl)cc2)=NO1 (stereo not given)	-0.0412
CC(C)NC(=S)N/N=C/C1=CCC2CC1C2(C)C (stereo not given)	-0.69
Cc1ccc(NC(=O)C(c2ccccc2)C2CCCC2)cc1 (stereo not given)	3.36 (active)
COC(=O)c1c(NS(=O)(=O)c2cccs2)sc2c1CCCC2	6.32 (active)
Cc1ccc2oc(=O)c(/C=C(\O)c3sc(C)nc3C)nc2c1	-0.168
Cc1ccc(-n2ncc3c(SCc4cccc(C)c4)ncnc32)cc1	2.66
CCc1cc(C(=O)NNC(=S)Nc2cccc(C)c2)cs1	7.17 (active)
CCN=c1scc(-c2ccco2)n1/N=C/c1ccc(OC)c(O)c1	0.709
COc1ccc(CCNC(=O)Cc2cc(OC)c(OC)cc2[N+](=O)[O-])cc1OC	-0.376
COc1ccccc1Nc1ccc(Nc2ccccc2OC)nn1	2.82

Structure (SMILES)	z-score
COCCSc1nnc(-c2cccc(C#N)c2)n1C	2.31
CCOC(=O)Cn1c(=N)n(CCOc2ccc(OC)cc2)c2ccccc21	2.74
CCN(C(=O)COC(=O)c1cc(NS(=O)(=O)c2ccc(Cl)c([N+](=O)[O-])c2)ccc1O)C1CCCCC1	2
N=C1CCCN1CC(=O)c1ccc(Cl)cc1	0.073
CCOC(=O)C1CCCN(C(=O)c2ccccc2SCCOC)C1 (stereo not given)	0.188
CC(C)Oc1ccc(OCCCN2CCCCCC2)cc1	-0.0757
CCCCCCOC(=O)/C=C/c1c(C)[nH]c(=O)[nH]c1=O	-0.139
COC(=O)c1ccccc1NC(=O)c1cccc(NC(=O)CSCc2ccccc2)c1C	-0.0727
CCOc1ccc(N2C(=O)/C(=C/c3cccs3)N(CC(=O)OC)C2=S)cc1	-0.17
COc1ccccc1OCC(O)Cn1c(=N)n(Cc2ccccc2)c2ccccc21 (stereo not given)	0.691
COc1cc(OC)c(C2C(C(=O)N3CCOCC3)=C(C)NC3=C2C(=O)CC(C)(C)C3)cc1OC (stereo not given)	-0.103
CCCCn1c(SCC(N)=O)nc2c(sc3ccccc32)c1=O	3.23 (active)
Cc1nc2ncnn2c(C)c1CCC(=O)Nc1csc(N)n1	-0.0552
Cc1cccc(NC(=O)c2cc(Cl)sc2Cl)c1C	0.0762
O=C(NC(=S)NNC(=O)c1ccccc1[N+](=O)[O-])c1ccccc1	-0.00864
COc1cccc(/C=N/NC(=O)C(=O)N2CCCC2)c1OC	-0.494
CCCn1c(C)cc(=O)c2cc(NC(=O)c3cnccn3)ccc21	-0.106
N#CCCn1c(SCC(=O)NCC2CCCO2)nc2ccccc21 (stereo not given)	-0.368
COc1ccc(/C(C)=C2/SC(=S)N(CCC(=O)O)C2=O)cc1	-0.343
CCOC(=O)CN1NC2(CCCCC2)NC1=S	0.284
CCc1c(-c2n[nH]c(=S)n2Cc2ccccc2)csc1C	2.88
CC1CCN(S(=O)(=O)c2ccc3c(c2)oc(=O)n3CC(=O)N2c3ccccc3CC2C)CC1 (stereo not given)	0.0729

Structure (SMILES)	z-score
C=CCn1c(SCn2nnc3ccccc3c2=O)nnc1-c1ccc(Br)cc1	0.482
Cc1sc2nc(C3CC3)nc(SCC(=O)NCc3ccco3)c2c1C	0.399
CC1CCN(c2nc3c(c(=O)[nH]c(=O)n3C)n2CCSc2nc3ccccc3o2)CC1	0.0449
CCNC(=S)N1CCN(c2ccc([N+](=O)[O-])cc2)CC1	0.99
O=C(CN(C(=O)Cn1nnc(-c2cccs2)n1)c1ccc2c(c1)OCCO2)NC1CCCCC1	-0.0843
S=C(N/N=C/c1ccc(Cl)cc1)N1CCOCC1	11.9 (active)
CCn1nc(NC(=O)c2ccccn2)c2cc3cc(C)ccc3nc21	-0.417
COC(=O)c1ccc(C(=O)OC)c(NC(=O)CCc2ccc(C)o2)c1	-0.67
CCCC(=O)O[C@@H]1C[C@@H](C)N(C(=O)c2ccccc2)c2ccc(C)cc21	-0.411
COc1ccc(Cl)cc1C(=O)NNC(=S)NC(=O)c1cc(-c2ccccc2)nc2ccccc12	1.06
Nn1c(SCC(=O)N2CCN(S(=O)(=O)c3ccc(Cl)cc3)CC2)nnc1-c1cccs1	-0.22
CCSc1nnc(NC(=O)CSc2nnc(-c3c[nH]c4ccccc34)n2CC)s1	-1.46
OC(COCc1ccccc1)CN1CCN(c2ccccc2)CC1 (stereo not given)	0.802
CCN(CCO)c1ncnc2c1sc1nc(C(C)C)c3c(c12)CC(C)(C)OC3	-0.241
Cn1cnnc1SCC(=O)Nc1sc2c(c1C#N)CCCCC2	0.0796
O=C(NNC(=O)c1cccs1)c1ccc(Br)o1	-0.207
O=C(c1ccccc1)N1CCCC(c2nc3c(nnn3Cc3ccccc3)c(=O)[nH]2)C1 (stereo not given)	-0.398
O=C(CNC(=O)c1ccccc1)NCC1COc2ccccc2O1 (stereo not given)	0.11
CCc1ccc2c(c1)C1(NN=C(c3ccccc3)S1)C(=O)N2 (stereo not given)	0.104
Cn1c(=O)[nH]c(=O)c2c1nc(NC1CCCCC1)n2Cc1ccccc1	0.331
O=C(O)C1C2C=CC(C3CC23)C1C(=O)NCCc1ccccc1 (stereo not given)	0.335
